Hits are enriched below; roughly 3% of the tested compounds scored in any of these assays.
Glioma ERSR ind – inducers of ER stress response in human glioma cells | U87-MG GRP78 promoter luciferase reporter, 16 h | Potency, µM, for inactives: at the top dose activation, usual class: activators | actives 0.02% (n = 420,000) | AID 602332; further: potency means the concentration at half of the fitted maximal effect; series mostly up to about 76 µM; % of control where 0% means no effect; nearly all actives have a fitted effect of over 35% in size
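ERSR induction read as luciferase luminescence (Bright-Glo, 10 min at room temperature) in stably transfected human U87-MG glioma cells exposed to compounds for 16 h, using GRP78 as sensor.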
Nrf2 activator – activates Nrf2 signaling | Potency, µM (highest dose often 46.1 µM), without a hit: at the top dose activation, most hits filed as activators | actives 0.31% (n = 410,000) | AID 624171 | AREc32 ARE-luciferase reporter (MCF7-derived line), luminescence, 24 h; further: potency means the concentration at half of the fitted maximal effect; % of control where 0% means no effect; nearly all actives have a fitted effect of over 65% in size
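Each well held 1000 AREc32 cells, which were incubated with compound for 24 hr at 37 deg C after overnight attachment, and ARE reporter activity was quantified by firefly luciferase luminescence.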
D3 ag – agonists of human D3 dopamine receptor | P35462 | D3R DiscoveRx beta-arrestin cells, luminescence, 90 min | max activation, % | actives 0.58% (n = 410,000) | AID 652048; in the data active means max activation above about 30%; further: 0% is about no effect
Target sequence (P35462 whole entry, looked up): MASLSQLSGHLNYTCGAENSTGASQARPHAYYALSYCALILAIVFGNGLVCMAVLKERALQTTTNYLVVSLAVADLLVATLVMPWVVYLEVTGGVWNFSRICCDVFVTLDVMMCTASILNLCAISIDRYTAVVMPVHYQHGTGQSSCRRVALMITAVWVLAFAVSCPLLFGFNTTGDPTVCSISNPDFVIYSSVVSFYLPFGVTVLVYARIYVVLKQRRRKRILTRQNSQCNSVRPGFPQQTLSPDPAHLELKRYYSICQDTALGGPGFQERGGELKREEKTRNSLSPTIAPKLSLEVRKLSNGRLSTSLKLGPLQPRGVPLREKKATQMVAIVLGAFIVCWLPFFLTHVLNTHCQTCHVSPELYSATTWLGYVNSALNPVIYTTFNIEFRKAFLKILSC
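Agonist-mode cell screen: cells plated at 1500/well and incubated overnight at 37 °C, then exposed to library compounds for 90 min at 37 °C. Detection reagent was added for 30–60 min at room temperature, and luminescence was read.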
DRD3 antagonist – D3 dopamine receptor (human) antagonism; max response, negative = inhibition, %; AID 652054; actives 2.5% (n = 360,000); P35462; D3R cells, DiscoveRx beta-arrestin luminescence, antagonist mode; stronger effect = lower value; in the data active means max response below about -50%; further: on the % scale 0 is the no-effect control and ±100 the full control effect
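Cells expressing the human receptor were seeded at 1500 cells/well, incubated overnight at 37 degrees C in 5% CO2, then exposed to library compounds with dopamine controls for 90 minutes at 37 degrees C before luminescent detection.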
* = called active by the depositor; ? = inconclusive; · = no result shown; [ ] = dose if it differs, or a comment. Unless noted, the call rests on the fitted dose curve; in most records, active means well fitted curve in the direction sought with a large enough effect; inconclusive means small, poorly fitted or top-dose-only effect, or another doubt; inactive means no such curve, though single readings can be large; an effect the other way counts as inactive or inconclusive.

SMILES	Glioma ERSR ind	Nrf2 activator	D3 ag	DRD3 antagonist
Nc1nc2ccc(Cl)cc2cc1C(=O)NCCc1ccc(O)cc1	·	·	5	4
CCC1CN(CCNC(=O)c2scc3c2OCCO3)Cc2cc(OC)ccc2O1 (configuration not stated)	-6%	·	·	·
COCc1ccc(C(=O)N2CCOc3ccc(CN4CCN(c5ccc(F)cc5)CC4)cc3C2)o1	-4%	·	·	·
COC(=O)C1CCN(Cc2ccc3c(c2)CN(C(=O)c2ccc(-n4cnnn4)cc2)CCO3)CC1	-5%	·	·	·
Cc1ccc(C(=O)n2nc(C)c(S(=O)(=O)N3CCCCCC3)c2C)cc1	-2%	-1%	-11	·
Cc1cc(-c2ccccc2)nc(N/N=C/c2ccc(O)cc2)n1	10%	8.9µM*	9	2
Nc1cc(C(F)(F)F)ccc1NCCc1ccccn1	-1%	13µM*	-8	-7
CC(=O)n1cc(N(C(=O)CCl)c2ccc(Cl)cc2)c2ccccc21	-13%	-4%	-9	-58*
CC1Cc2nc(SCC(=O)NCC3CCCO3)n(C)c(=O)c2S1 (configuration not stated)	-5%	0%	14	-53*
CC1CCN(C(=O)CCCN2C(=O)c3cccnc3Oc3ccc(Cl)cc32)CC1	-2%	3%	-16	-65*
COCCCn1c(SCc2nnc(-c3ccccc3)o2)nc2sc3c(c2c1=O)CCC3	-2%	0%	11	14
O=C(/C=C/c1cccc([N+](=O)[O-])c1)N1CCN(c2ccccn2)CC1	-3%	0%	4	-12
COc1cc(NC(=O)c2sc3nc(C)nc(N4CCOCC4)c3c2C)cc(OC)c1OC	5%	2%	34*	43
CNCCC=C1c2ccccc2CCc2ccccc21	-12%	6%	-84	-91*
CC1Cc2ccccc2N1C(=O)Cn1nnc(-c2ccccc2NC(=O)C2CCC2)n1 (configuration not stated)	-3%	0%	9	-98*
COc1ccc(-c2nnc(SCC(=O)N3CCN(c4ccccc4)CC3)o2)cc1OC	-2%	1%	-4	9
O=C(NCc1ccc2c(c1)OCO2)c1ccccc1	2%	1%	-6	-16
O=C(Nc1cccc(NC(=O)c2cccs2)c1)c1cccnc1	0%	13µM*	11	-21
COc1cc(NC(=O)CCc2c(C)n(C)c3cc(-c4ccccc4C)nn3c2=O)cc(OC)c1OC	0%	8%	3	·
OC1(Cc2cc(-c3ccccc3)no2)CCN(CCCc2ccccc2)CC1	-5%	2%	-8	-75*
COc1ccc(SCC(=O)c2cc(C)c(OC(=S)N(C)C)c(C)c2)cc1	-3%	1%	0	-51*
CC(=O)/C(N=Nc1ccc(SC(F)F)cc1)=C(\C)O	0%	3%	1	-59*
CN1CCN(c2ccnc(N(C)CCCCCCN)n2)CC1	-4%	·	·	·
O=C(c1ccc2c(c1)OCO2)N1CCOc2ccc(CN3CCC(Oc4cccnc4)CC3)cc2C1	-7%	·	·	·
CCOC(=O)c1cnc(-c2ccccc2)nc1Oc1ccc(OC)cc1	-3%	0%	-4	19
SMILES	Glioma ERSR ind	Nrf2 activator	D3 ag	DRD3 antagonist
Cc1ncoc1C(=O)N1CCOc2ccc(CN3CCC(Oc4cccnc4)CC3)cc2C1	-3%	·	·	·
Cc1cc(C)n2c(Nc3c(C)cccc3C)c(-c3ccccn3)nc2n1	·	-1%	-12	-70*
CC1CCc2c(sc3ncnc(NCCN4CCOCC4)c23)C1 (configuration not stated)	-1%	3%	-7	-71*
Cn1c(CN2CCCC2)nc2cc(NS(=O)(=O)c3ccc(Cl)cc3)ccc21	2%	-1%	-19	-104*
O=C(Nc1cccnc1)c1cccc(S(=O)(=O)Nc2cccc(Cl)c2)c1	-7%	0%	2	-4
CC(=O)c1ccccc1OCCCN1CCCCC1	-1%	4%	-11	-24
Cc1ncc([N+](=O)[O-])n1CCOC(=O)NC(Nc1ccc(F)cc1)C(Cl)(Cl)Cl (configuration not stated)	-2%	0%	0	-10
COC(=O)[C@@H]1[C@H]2C[C@H]3c4[nH]c5ccccc5c4CCN3C[C@@H]2CC[C@@H]1O	-5%	-1%	-80	-78*
CC(=O)Nc1ccc(NC(=O)C2Cc3c(-c4ccc5c(c4)OCO5)ccnc3O2)cc1 (configuration not stated)	-5%	5%	6	-21
O=c1oc(-c2cccs2)nc2c1cnn2-c1ccccc1	-3%	-1%	0	-56*
COc1ccc(-n2cnc3cc(NS(=O)(=O)c4ccccc4)ccc32)cc1	?	2%	5	-87*
CCOC(=O)c1cnc2ccc(OCC)cc2c1NCc1cccnc1	-5%	5%	-7	11
O=C(CCCCn1c(=O)c2ccccc2n(Cc2ccccc2)c1=O)NC1CCN(Cc2ccccc2)CC1	-2%	5%	-20	-58*

Screening data: PubChem BioAssay, National Center for Advancing Translational Sciences (NCATS)
